Source: the supplement of paper PMC10849652
Of roughly 8,800 targets only a part is listed; those with a hit were picked by preference. About 0.5% of all pairs of compound and target were hits. A number with no mark means an inactive call.

Experiments:
Test in all cases: log2 fold change, soluble protein after heating vs DMSO (PISA); higher = thermal stabilisation; K562 lysate, 10 uM; active = over 0.2 and 3.5 SD of the protein, either way, in both replicates (recomputed)
[1] = compound: C#Cc1cccc(Nc2ncnc3cc(OCCOC)c(OCCOC)cc23)c1 [erlotinib]
How it was run: (§1)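 Thermal stability, expressed as log-two fold change relative to solvent controls, is given from duplicates. Crude K562 extract in PBS pH 7.4 with 1 mM MgCl2, at 1 mg/mL protein, was treated with 10 μM compound for 30 min and heated in aliquots for 3 min across 48°C-58°C. After pooling, adjustment to 0.5% NP-40 at 4°C and centrifugation at 21,000xg for 90 min, supernatant protein was measured by TMTpro 16plex LC-MS/MS with channel sums equalised.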

[2] = compound: C/C(=N\NC(=O)C1=CC(=CC=C1)S(=O)(=O)N2CCOCC2)/C3=C(C=CC(=C3)Cl)O
How it was run: as §1

[3] = compound: C1=CC(=CC=C1C2=NC3=C(N2)C=C(C=C3)C(=O)N)OC4=CC=C(C=C4)Cl
How it was run: as §1

[4] = compound: C1=CC2=C(C=CC(=C2)/C=C\3/C(=O)NC(=NCC4=CC=CS4)S3)N=C1
How it was run: as §1

[5] = compound: C1=CC2=NC=CN=C2C=C1/C=C/3\C(=O)NC(=O)S3
How it was run: as §1

[6] = compound: C1=CC=C(C=C1)C2=NC(=C(N2)C3=CC=NC=C3)C4=CC(=C(C=C4)Cl)O
How it was run: as §1

[7] = compound: C1=CC=C2C(=C1)C3=NNC4=CC=CC(=C43)C2=O
How it was run: as §1

[8] = compound: C1CCN(C1)C(=O)NC2=CC=CC(=C2)NC3=NC=C(C(=N3)NCCC4=CN=CN4)Br
How it was run: as §1

[9] = compound: C1CN(CCC1(CC2=CC=C(C=C2)Cl)N)C3=NC=NC4=C3C=CN4
How it was run: as §1

[10] = compound: C1COCCN1CCN2C3=CC=CC=C3N=C2NC(=O)C4=CC(=CC=C4)[N+](=O)[O-] [IRAK-1-4 Inhibitor I]
How it was run: as §1

UniProt Q14149, sequence (Q14149 whole entry, looked up): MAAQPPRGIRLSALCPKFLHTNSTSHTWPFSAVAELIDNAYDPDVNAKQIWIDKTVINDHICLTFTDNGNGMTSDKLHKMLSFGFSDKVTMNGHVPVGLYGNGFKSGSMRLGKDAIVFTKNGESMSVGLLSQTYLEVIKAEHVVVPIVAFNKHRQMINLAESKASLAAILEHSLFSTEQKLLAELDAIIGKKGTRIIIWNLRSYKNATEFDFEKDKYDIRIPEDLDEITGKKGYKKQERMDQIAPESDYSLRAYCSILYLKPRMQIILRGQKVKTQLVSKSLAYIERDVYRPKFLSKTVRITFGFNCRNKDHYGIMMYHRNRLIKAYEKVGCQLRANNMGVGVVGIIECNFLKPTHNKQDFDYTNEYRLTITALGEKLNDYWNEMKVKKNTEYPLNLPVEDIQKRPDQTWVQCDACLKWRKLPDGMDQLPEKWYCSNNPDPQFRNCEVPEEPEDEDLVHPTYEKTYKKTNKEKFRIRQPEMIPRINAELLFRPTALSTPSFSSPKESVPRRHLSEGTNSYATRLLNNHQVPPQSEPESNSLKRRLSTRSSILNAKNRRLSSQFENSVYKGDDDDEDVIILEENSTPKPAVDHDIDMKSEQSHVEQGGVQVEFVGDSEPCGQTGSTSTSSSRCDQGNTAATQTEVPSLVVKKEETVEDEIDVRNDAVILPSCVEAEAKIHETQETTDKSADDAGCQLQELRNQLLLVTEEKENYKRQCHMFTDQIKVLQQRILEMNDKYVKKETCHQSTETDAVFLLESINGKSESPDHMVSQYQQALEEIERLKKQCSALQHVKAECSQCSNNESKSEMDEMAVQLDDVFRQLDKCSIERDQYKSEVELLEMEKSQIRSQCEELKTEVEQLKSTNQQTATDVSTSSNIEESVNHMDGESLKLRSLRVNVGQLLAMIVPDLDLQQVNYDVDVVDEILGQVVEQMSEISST
UniProt Q96II8, sequence (Q96II8 whole entry, looked up): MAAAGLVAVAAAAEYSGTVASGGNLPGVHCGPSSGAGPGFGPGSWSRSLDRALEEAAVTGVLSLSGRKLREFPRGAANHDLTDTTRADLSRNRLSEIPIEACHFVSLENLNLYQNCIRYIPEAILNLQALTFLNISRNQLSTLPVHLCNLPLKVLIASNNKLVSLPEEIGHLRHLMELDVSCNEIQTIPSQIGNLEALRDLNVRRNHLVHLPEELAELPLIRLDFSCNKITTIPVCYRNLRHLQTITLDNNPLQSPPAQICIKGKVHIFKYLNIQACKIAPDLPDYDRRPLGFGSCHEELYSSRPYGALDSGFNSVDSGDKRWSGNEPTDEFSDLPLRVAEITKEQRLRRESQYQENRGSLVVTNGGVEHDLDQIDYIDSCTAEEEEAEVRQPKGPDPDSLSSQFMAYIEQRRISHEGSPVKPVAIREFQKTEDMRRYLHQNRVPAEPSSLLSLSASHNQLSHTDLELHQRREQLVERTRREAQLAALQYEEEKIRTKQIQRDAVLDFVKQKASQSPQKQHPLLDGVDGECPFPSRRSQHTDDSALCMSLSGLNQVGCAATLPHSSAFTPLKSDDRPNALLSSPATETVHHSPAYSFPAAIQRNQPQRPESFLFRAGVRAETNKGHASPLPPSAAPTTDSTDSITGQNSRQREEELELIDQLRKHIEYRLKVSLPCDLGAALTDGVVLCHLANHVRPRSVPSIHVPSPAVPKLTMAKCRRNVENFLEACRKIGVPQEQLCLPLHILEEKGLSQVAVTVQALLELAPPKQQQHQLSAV
UniProt A9UHW6, sequence (A9UHW6 whole entry, looked up): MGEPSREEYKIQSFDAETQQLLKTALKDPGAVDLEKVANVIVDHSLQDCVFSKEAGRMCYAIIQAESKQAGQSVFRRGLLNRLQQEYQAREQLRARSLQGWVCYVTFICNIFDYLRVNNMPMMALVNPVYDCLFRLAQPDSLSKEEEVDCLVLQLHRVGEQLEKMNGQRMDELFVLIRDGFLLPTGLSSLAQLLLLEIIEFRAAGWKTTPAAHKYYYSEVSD
UniProt Q96G25, sequence (Q96G25 whole entry, looked up): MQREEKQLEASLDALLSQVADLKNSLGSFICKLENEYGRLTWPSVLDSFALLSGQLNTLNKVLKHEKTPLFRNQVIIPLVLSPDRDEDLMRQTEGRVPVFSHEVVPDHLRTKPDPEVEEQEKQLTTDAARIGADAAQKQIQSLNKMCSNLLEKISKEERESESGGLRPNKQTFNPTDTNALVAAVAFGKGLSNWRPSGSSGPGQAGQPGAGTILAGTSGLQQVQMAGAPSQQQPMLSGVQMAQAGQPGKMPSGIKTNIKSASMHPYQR
UniProt Q14807, sequence (Q14807 whole entry, looked up): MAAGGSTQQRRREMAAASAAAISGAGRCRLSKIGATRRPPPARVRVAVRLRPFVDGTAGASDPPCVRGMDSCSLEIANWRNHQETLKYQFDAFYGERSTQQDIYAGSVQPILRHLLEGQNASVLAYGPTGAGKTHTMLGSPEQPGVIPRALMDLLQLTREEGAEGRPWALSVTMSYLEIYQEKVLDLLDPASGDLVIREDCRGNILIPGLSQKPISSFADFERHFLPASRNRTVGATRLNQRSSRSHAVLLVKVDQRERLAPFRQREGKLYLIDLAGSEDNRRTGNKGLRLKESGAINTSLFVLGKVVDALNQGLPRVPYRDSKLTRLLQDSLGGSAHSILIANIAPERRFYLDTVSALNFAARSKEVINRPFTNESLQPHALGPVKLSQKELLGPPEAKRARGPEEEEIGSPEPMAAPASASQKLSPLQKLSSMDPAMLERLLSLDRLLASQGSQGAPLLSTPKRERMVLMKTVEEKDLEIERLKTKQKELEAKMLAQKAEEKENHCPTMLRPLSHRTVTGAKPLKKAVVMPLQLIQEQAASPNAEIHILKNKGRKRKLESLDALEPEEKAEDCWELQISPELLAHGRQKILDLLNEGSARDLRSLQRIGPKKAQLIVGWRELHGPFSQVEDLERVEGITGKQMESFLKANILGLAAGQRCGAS
UniProt Q8N5G2, sequence (Q8N5G2 whole entry, looked up): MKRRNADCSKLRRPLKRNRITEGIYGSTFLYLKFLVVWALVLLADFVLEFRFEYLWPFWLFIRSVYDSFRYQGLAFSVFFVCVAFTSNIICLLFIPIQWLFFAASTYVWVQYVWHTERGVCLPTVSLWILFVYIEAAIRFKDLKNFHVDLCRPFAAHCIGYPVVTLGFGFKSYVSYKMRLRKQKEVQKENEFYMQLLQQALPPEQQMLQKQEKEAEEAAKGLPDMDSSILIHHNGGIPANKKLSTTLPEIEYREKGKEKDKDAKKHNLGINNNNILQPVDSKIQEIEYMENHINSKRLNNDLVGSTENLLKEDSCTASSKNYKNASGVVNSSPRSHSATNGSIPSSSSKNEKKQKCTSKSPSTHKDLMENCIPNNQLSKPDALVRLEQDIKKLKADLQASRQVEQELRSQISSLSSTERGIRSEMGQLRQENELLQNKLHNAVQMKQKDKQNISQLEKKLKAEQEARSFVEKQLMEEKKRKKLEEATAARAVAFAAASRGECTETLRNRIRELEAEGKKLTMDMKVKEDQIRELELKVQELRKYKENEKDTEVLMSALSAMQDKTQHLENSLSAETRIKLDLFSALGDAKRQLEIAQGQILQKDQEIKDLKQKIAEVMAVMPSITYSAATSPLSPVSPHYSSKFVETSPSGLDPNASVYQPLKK
UniProt Q86V48, sequence (Q86V48 whole entry, looked up): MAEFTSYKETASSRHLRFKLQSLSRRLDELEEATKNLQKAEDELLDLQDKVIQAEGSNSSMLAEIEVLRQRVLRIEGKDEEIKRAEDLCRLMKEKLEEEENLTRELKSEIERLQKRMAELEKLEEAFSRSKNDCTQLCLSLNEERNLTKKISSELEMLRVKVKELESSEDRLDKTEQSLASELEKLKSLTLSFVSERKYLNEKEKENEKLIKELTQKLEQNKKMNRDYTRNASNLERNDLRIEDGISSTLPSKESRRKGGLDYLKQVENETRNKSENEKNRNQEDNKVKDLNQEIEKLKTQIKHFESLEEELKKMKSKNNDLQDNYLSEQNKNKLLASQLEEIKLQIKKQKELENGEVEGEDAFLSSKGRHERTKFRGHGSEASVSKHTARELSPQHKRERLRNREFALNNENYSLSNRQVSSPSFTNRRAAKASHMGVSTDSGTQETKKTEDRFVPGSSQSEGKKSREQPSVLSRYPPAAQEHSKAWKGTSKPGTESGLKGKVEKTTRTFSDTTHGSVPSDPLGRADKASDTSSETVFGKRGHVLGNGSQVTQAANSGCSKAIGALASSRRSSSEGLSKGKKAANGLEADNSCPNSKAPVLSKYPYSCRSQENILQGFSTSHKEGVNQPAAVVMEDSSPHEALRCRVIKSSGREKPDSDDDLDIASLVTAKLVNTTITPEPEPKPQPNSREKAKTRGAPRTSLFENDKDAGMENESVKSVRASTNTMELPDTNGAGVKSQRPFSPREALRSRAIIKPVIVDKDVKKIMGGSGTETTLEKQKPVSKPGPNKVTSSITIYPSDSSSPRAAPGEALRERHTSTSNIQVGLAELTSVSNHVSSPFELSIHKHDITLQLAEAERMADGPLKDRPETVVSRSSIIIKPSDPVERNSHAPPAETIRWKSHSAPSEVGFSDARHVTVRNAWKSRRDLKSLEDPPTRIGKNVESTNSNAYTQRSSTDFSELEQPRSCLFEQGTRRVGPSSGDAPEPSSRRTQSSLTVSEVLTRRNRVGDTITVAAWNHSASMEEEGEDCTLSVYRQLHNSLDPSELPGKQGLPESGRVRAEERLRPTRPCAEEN
UniProt Q9BTT4, sequence (Q9BTT4 whole entry, looked up): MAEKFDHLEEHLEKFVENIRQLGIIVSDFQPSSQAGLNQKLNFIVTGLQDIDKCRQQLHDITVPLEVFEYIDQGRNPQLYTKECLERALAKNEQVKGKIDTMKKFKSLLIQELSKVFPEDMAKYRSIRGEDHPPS

Row | Target | log2 fold change [1] | log2 fold change [2] | log2 fold change [3] | log2 fold change [4] | log2 fold change [5] | log2 fold change [6] | log2 fold change [7] | log2 fold change [8] | log2 fold change [9] | log2 fold change [10]
1 | LETM1 (UniProt O95202) | -0.012 | 0.061 | -0.157 | 0.012 | 0.014 | 0.01 | 0.044 | -0.006 | 0.02 | -0.013
2 | MRPL10 isoform 2 (UniProt Q7Z7H8) | -0.032 | 0 | 0.043 | 0.022 | -0.141 | -0.002 | -0.016 | -0.062 | 0.015 | 0.014
3 | MBOAT2 (UniProt Q6ZWT7) | -0.003 | 0.014 | -0.111 | -0.022 | -0.036 | -0.007 | -0.076 | -0.148 | -0.011 | -0.065
4 | LZTS1 (UniProt Q9Y250) | 0.182 | 0.832 | 0.291 | -0.011 | -0.12 | 0.113 | -0.075 | -0.2 | -0.07 | 0.055
5 | MORC3 (UniProt Q14149) | 0.02 | -0.047 | -0.005 | 0.01 | -0.025 | 0.034 | -0.033 | -0.029 | 0.002 | -0.011
6 | LYN (UniProt P07948) | 0.054 | -0.047 | 0.026 | -0.011 | -0.07 | -0.022 | 0.025 | 0.07 | -0.042 | 0.487
7 | LAMP1 (UniProt P11279) | 0.024 | 0.012 | 0.021 | -0.009 | 0.012 | 0.006 | -0.006 | -0.023 | 0.038 | 0.091
8 | MIF4GD isoform 3 (UniProt A9UHW6) | -0.006 | 0.041 | 0.03 | 0.028 | -0.073 | 0.039 | -0.03 | -0.052 | 0.051 | -0.04
9 | MACO1 (UniProt Q8N5G2) | -0.072 | -0.009 | -0.005 | -0.161 | 0.062 | -0.022 | -0.336 (active) | 0 | 0.012 | 0.022
10 | KRR1 (UniProt Q13601) | 0.016 | -0.232 | -0.007 | -0.019 | 0.009 | -0.01 | 0.045 | -0.032 | 0.06 | -0.069
11 | MAPK14 (UniProt Q16539) | 0.044 | 0.038 | -0.1 | -0.05 | -0.012 | 0.82 (active) | 0.081 | -0.076 | 0.015 | 0.013
12 | MANEA (UniProt Q5SRI9) | -0.079 | -0.119 | 0.076 | 0.089 | 0.027 | 0.118 | -0.092 | -0.014 | 0.016 | 0.041
13 | KIF15 (UniProt Q9NS87) | 0.004 | 0.025 | -0.01 | 0.011 | -0.019 | 0.048 | -0.054 | -0.04 | -0.019 | -0.012
14 | MED8 isoform 2 (UniProt Q96G25) | 0.017 | 0.007 | -0.001 | 0.021 | 0.027 | 0.008 | 0 | 0.014 | 0.088 | -0.005
15 | MAPK12 (UniProt P53778) | 0 | -0.026 | 0.009 | 0.016 | 0.041 | 0.023 | 0.001 | -0.058 | 0.019 | -0.048
16 | MAP4 (UniProt E7EVA0) | 0.056 | 0.01 | 0.113 | 0.045 | -0.072 | -0.004 | -0.076 | 0.071 | 0.061 | 0.037
17 | MPP5 (UniProt Q8N3R9) | 0.039 | -0.009 | 0.027 | -0.016 | 0.038 | 0.01 | -0.038 | -0.028 | -0.013 | 0.085
18 | LPIN1 isoform 7 (UniProt Q14693) | 0.047 | -0.046 | 0.027 | 0.003 | 0.003 | 0.011 | -0.006 | 0.038 | 0.132 | 0.034
19 | MICB, A0A140T979 | 0.022 | 0.086 | -0.029 | -0.07 | -0.168 | 0.034 | 0.046 | -0.021 | 0.275 | 0.023
20 | METTL2A (UniProt Q96IZ6) | 0.023 | -0.009 | -0.026 | 0.037 | 0 | -0.018 | -0.026 | 0.002 | 0.166 | 0.042
21 | MED10 (UniProt Q9BTT4) | 0.049 | -0.077 | 0.044 | 0.028 | -0.149 | -0.015 | 0.029 | 0.102 | 0.101 | -0.022
22 | MAPK9 (UniProt P45984) | -0.001 | 0.017 | -0.018 | -0.015 | 0.014 | 0.068 | 0.393 (active) | 0.061 | -0.032 | -0.014
23 | MLH1 (UniProt P40692) | 0.018 | 0.021 | -0.011 | 0.012 | -0.079 | 0.025 | -0.019 | -0.037 | 0.015 | -0.002
24 | LUZP1 (UniProt Q86V48) | -0.074 | -0.06 | -0.033 | 0.027 | -0.028 | -0.009 | 0.031 | -0.009 | 0.009 | 0.085
25 | KIF22 (UniProt Q14807) | 0.012 | -0.074 | 0.076 | -0.147 | -0.007 | -0.063 | -0.123 | 0.026 | 0.05 | 0.06
26 | MARF1 (UniProt Q9Y4F3) | 0.025 | 0.231 | 0.043 | -0.157 | 0.122 | 0.019 | 0.073 | -0.111 | -0.035 | -0.003
27 | KIF2A isoform 4 (UniProt O00139) | -0.008 | 0.02 | -0.014 | -0.007 | -0.037 | 0.001 | -0.022 | -0.02 | -0.041 | -0.026
28 | MAP2K1 (UniProt Q02750) | 0.016 | 0.04 | -0.026 | -0.02 | -0.012 | -0.006 | 0.188 | 0.105 | 0.077 | 0.011
29 | LRCH3 (UniProt Q96II8) | 0.043 | 0.047 | 0.021 | -0.013 | 0.001 | 0 | -0.053 | -0.102 | -0.014 | 0.028
30 | MAPKAPK2 (UniProt P49137) | -0.047 | 0.041 | 0 | 0.192 | 0.003 | 0.013 | 0.026 | -0.02 | 0.018 | -0.017
